Laboratory results as given in PubChem BioAssay AID1159580 (chemical genetic matrix, 2015).
In all, about 5,500 compounds went through this assay and about 2,000 (36%) were called active. Roughly 18% stayed inconclusive and do not appear here. Rule as the data show it: active = normalized growth mostly below about 0.91 (no sharp cut-off); inconclusive = no clear call, values can overlap the other calls; inactive = mostly above about 0.92. The list shows a part of the results.

Assay: chemical genetic growth profiling, strain panel (AID 1159580);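 also: tested at 20 µM; growth read once vehicle control cultures reached saturation at 30 °C; 1 = growth at the plate median or of vehicle wells; lower values mean less growth of the strain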
Settings: growth OD

Measured: normalized growth

COc1ccc(Oc2ccc(C(F)(F)F)cc2[N+](=O)[O-])cc1
inactive: S. cerevisiae deletion strains, locus YAL013W, strain DEP1, stronger effect = lower value 0.986 | S. cerevisiae deletion strains, locus YBR229C, strain ROT2, stronger effect = lower value 0.96 | S. cerevisiae deletion strains, locus YCL061C, strain MRC1, stronger effect = lower value 0.931 | S. cerevisiae deletion strains, locus YDL101C, strain DUN1, stronger effect = lower value 0.924 | S. cerevisiae deletion strains, locus YDL134C, strain PPH21, stronger effect = lower value 1.03 | S. cerevisiae deletion strains, locus YDR150W, strain NUM1, stronger effect = lower value 0.886 | S. cerevisiae deletion strains, locus YEL061C, strain CIN8, stronger effect = lower value 1.03 | S. cerevisiae deletion strains, locus YGR078C, strain PAC10, stronger effect = lower value 0.951 | S. cerevisiae deletion strains, locus YHR030C, strain SLT2, stronger effect = lower value 0.927 | S. cerevisiae deletion strains, locus YHR087W, strain rtc3, stronger effect = lower value 0.993 | S. cerevisiae deletion strains, locus YJL187C, strain SWE1, stronger effect = lower value 0.965 | S. cerevisiae deletion strains, locus YJR043C, strain POL32, stronger effect = lower value 0.946 | S. cerevisiae deletion strains, locus YJR075W, strain HOC1, stronger effect = lower value 0.925 | S. cerevisiae deletion strains, locus YLR039C, strain RIC1, stronger effect = lower value 0.901 | S. cerevisiae deletion strains, locus YLR058C, strain SHM2 (second series), stronger effect = lower value 1.02 | S. cerevisiae deletion strains, locus YLR085C, strain ARP6, stronger effect = lower value 0.896 | S. cerevisiae deletion strains, locus YLR262C, strain YPT6, stronger effect = lower value 0.926 | S. cerevisiae deletion strains, locus YML094W, strain GIM5, stronger effect = lower value 1.06 | S. cerevisiae deletion strains, locus YMR219W, strain ESC1, stronger effect = lower value 0.996 | S. cerevisiae deletion strains, locus YMR263W, strain SAP30, stronger effect = lower value 0.917 | S. cerevisiae deletion strains, locus YMR307W, strain GAS1, stronger effect = lower value 0.911 | S. cerevisiae deletion strains, locus YNL153C, strain GIM3, stronger effect = lower value 0.947 | S. cerevisiae deletion strains, locus YNL298W, strain CLA4 (second series), stronger effect = lower value 0.987 | S. cerevisiae deletion strains, locus YNL322C, strain KRE1, stronger effect = lower value 1.01 | S. cerevisiae deletion strains, locus YNR030W, strain Alg12, stronger effect = lower value 0.924 | S. cerevisiae deletion strains, locus YPL055C, strain LGE1, stronger effect = lower value 0.898 | S. cerevisiae deletion strains, locus YPL241C, strain CIN2, stronger effect = lower value 0.952 | S. cerevisiae strains, strain wild type, stronger effect = lower value 0.978
active: S. cerevisiae deletion strains, locus YPR135W, strain CTF4, stronger effect = lower value 0.624
